In PubChem BioAssay (Tox21):
Inconclusive results are not listed. Active and inactive are the calls of the source. Unless noted, the call rests on the fitted dose curve; in most records, active means well fitted curve in the direction sought with a large enough effect in the repeat runs; inconclusive means weak or mixed curves; inactive means no such curve, though single readings can be large; an effect the other way counts as inactive or inconclusive.

Columns and labels:
[1] = molecular target: Retinoic acid receptor RXR-alpha (Homo sapiens) (UniProt P19793); experiment: qHTS assay to identify small molecule agonists of the RXR signaling pathway (AID 1159527; calls by dose curve; further: nearly all actives have a fitted effect of over 35% in size; further: potency means the concentration at half of the fitted maximal effect)
Outline: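 GeneBLAzer RXR-alpha-UAS-bla HEK 293T cells in medium with 2% charcoal-stripped FBS, pre-incubated 5 hr at 37 C, then exposed to compounds 16 hr. Beta-lactamase reporter read by FRET substrate, 2 hr room temperature, 460/530 nm emission.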

[2] = qHTS assay to identify small molecule agonists of the RXR signaling pathway - cell viability counter screen (AID 1159529); further: series mostly up to about 77 µM; nearly all actives have a fitted effect of over 50% in size
Outline: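 RXR-alpha-UAS-bla HEK 293T cells in medium with 2% charcoal-stripped FBS were preincubated 5 hr, then exposed to compounds for 16 hr at 37 C. Viability was read as CellTiter-Glo luminescence after 30 min at room temperature.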

[3] = qHTS assay to identify small molecule antagonists of the retinoid acid receptor (RAR) signaling pathway - cell viability counter screen (AID 1159551); further: nearly all actives have a fitted effect of over 35% in size
Outline: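 C3RL4 RARE-luciferase cells, 1,000/well, incubated overnight, then dosed with compound plus 1 uM retinol (final). After 6 hr at 37 C, viability read by CellTiter-Glo ATP luminescence following 30 min at room temperature.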

[4] = qHTS assay to identify small molecule antagonists of the estrogen related receptor (ERR) signaling pathway from Tox21 library - cell viability counter screen (AID 1224834); further: nearly all actives have a fitted effect of over 30% in size
Outline: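 ERR reporter cells, 2,000 per well, rested 6 h, then exposed to compound in DMSO for 17.5 hours at 37 C. Viability read as fluorescence after 30 min with CellTiter-Fluor.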

[5] = molecular target: Luciferin 4-monooxygenase (Photinus pyralis) (UniProt P08659); experiment: qHTS assay to identify small molecule inhibitors of firefly luciferase (AID 1224835); further: series mostly up to about 120 µM; nearly all actives have a fitted effect of over 25% in size
Outline: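 Quantitative HTS format; KM concentrations of both substrates. Purified P. pyralis FLuc activity quantified from luminescence images.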

[6] = qHTS assay to identify small molecule agonists of the constitutive androstane receptor (CAR) signaling pathway - cell viability counter screen (AID 1224836); further: series mostly up to about 92 µM; nearly all actives have a fitted effect of over 45% in size
Outline: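 HepG2 cells stably carrying hCAR and a CYP2B6-2.2kb reporter were plated 4 h, then given compounds at 15 concentrations plus PK11195 (final 0.75 uM). After 23 h at 37 C, viability was read by CellTiter-Fluor fluorescence.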

[7] = qHTS assay to identify small molecule antagonists of the constitutive androstane receptor (CAR) signaling pathway - cell viability counter screen (AID 1224837); further: series mostly up to about 92 µM; nearly all actives have a fitted effect of over 45% in size
Outline: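 HepG2 cells stably carrying hCAR and CYP2B6-2.2kb reporter, stimulated with 50 nM CITCO and compounds at 15 concentrations for 23 h at 37 C. Viability measured by CellTiter-Fluor fluorescence.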

[8] = qHTS assay to identify small molecule antagonists of the estrogen related receptor signaling pathway with the pleiotropic PPARgamma coactivator (PGC) from Tox21 10K library - cell viability counter screen (AID 1224840; active means well fitted cell-killing curve with a large enough effect in the repeat runs, not every such curve was filed as active; further: nearly all actives have a fitted effect of over 40% in size)
Outline: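 PGC/ERR cells (2,000/well) plated 6 h, then compound-treated for 17.5 h at 37 C. Viability measured by CellTiter-Fluor fluorescence after 30 min at 37 C, multiplexed with the pathway assay.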

[9] = molecular target: Nuclear receptor subfamily 1 group I member 3 (Homo sapiens) (UniProt Q14994); experiment: qHTS assay to identify small molecule agonists of the constitutive androstane receptor (CAR) signaling pathway (AID 1224839);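 further: HepG2 cells stably carrying human CAR and a CYP2B6 luciferase reporter; series mostly up to about 92 µM; nearly all actives have a fitted effect of over 15% in size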
Outline: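 HepG2 cells stably expressing hCAR and a CYP2B6-2.2kb luciferase reporter were treated with compounds at 15 concentrations plus 0.75 uM PK11195 (final) for 24 h at 37 C; luminescence was read after ONE-Glo addition.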

[10] = qHTS assay to identify small molecule antagonists of the estrogen related receptor signaling pathway with the pleiotropic PPARgamma coactivator (PGC) from Tox21 10K library (AID 1224841; call rule not given here; further: series mostly up to about 92 µM; actives are mostly falling curves and most rising ones were filed inactive; nearly all actives have a fitted effect of over 50% in size)
Outline: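 PGC/ERR cell line, 2,000 cells/well, pre-incubated 6 hours at 37 C, then exposed to compounds for 18 hours at 37 C; luciferase read with One-Glo luminescence after 30 min at room temperature.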

[11] = qHTS assay to identify small molecule agonists of the estrogen related receptor signaling pathway with the pleiotropic PPARgamma coactivator (PGC) from Tox21 10K library (AID 1224842); further: nearly all actives have a fitted effect of over 15% in size
Outline: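 PGC/ERR reporter cells (NTP line) were seeded 2,000 per well, rested 6 h at 37 C/5% CO2, then pin-dosed with compounds in DMSO for 18 h at 37 C; luciferase read by One-Glo luminescence after 30 min at room temperature.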
On the % scale 0 is the no-effect control and ±100 the full control effect.

Sequence of Retinoic acid receptor RXR-alpha (Homo sapiens) (P19793 whole entry, looked up): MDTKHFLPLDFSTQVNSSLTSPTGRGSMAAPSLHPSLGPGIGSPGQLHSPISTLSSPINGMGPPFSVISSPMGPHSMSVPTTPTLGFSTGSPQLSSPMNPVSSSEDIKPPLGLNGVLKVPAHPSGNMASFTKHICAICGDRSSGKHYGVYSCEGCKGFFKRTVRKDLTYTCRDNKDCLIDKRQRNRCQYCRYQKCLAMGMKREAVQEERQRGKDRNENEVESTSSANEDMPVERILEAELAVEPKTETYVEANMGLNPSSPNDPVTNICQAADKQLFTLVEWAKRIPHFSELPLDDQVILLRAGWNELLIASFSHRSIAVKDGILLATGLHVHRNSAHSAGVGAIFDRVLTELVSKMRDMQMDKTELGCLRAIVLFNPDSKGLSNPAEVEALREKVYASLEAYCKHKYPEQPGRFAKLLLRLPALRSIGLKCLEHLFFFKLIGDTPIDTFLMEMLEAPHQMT
Sequence of Luciferin 4-monooxygenase (Photinus pyralis) (P08659 whole entry, looked up): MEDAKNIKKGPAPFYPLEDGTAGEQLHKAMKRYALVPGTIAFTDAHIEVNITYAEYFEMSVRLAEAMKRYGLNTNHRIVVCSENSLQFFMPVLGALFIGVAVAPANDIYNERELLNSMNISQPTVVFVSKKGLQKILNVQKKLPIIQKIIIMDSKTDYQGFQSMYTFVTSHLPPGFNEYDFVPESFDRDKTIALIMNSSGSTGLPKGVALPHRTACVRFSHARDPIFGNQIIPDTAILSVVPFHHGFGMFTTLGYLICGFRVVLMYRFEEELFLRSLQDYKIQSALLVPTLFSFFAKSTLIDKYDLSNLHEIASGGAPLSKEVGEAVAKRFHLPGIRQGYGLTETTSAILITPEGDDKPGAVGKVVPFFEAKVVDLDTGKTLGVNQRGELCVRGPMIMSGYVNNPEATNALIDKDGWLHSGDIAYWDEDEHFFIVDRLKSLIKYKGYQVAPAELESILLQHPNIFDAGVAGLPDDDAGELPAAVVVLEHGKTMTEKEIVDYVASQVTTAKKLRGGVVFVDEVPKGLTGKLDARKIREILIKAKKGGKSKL
Sequence of Nuclear receptor subfamily 1 group I member 3 (Homo sapiens) (Q14994 whole entry, looked up): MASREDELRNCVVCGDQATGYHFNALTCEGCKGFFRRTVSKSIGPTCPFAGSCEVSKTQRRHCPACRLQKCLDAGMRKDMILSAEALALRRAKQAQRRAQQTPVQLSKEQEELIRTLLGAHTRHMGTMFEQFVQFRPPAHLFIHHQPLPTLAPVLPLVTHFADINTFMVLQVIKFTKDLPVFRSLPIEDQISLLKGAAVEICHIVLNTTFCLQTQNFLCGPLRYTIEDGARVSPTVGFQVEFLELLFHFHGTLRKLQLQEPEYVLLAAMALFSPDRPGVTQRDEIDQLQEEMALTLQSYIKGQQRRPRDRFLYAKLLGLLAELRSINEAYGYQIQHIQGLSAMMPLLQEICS

COc1nc(C)nc(N)n1
inactive: Potency [1] | Potency [2] | outcome [3] | Potency [4] | Potency [5] | outcome [6] | outcome [7] | outcome [8]

OC/C=C/c1ccccc1
inactive: Potency [1] | Potency [2] | outcome [3] | Potency [4] | Potency [5] | outcome [6] | outcome [7] | outcome [8]

CC(C)=CCC/C(C)=C/C(=O)O
inactive: Potency [1] | Potency [2] | outcome [3] | Potency [4] | Potency [5] | outcome [6] | outcome [7] | outcome [8]

Cc1ccccc1C(=O)O
inactive: Potency [1] | Potency [2] | outcome [3] | Potency [4] | Potency [5] | outcome [6] | outcome [7] | outcome [8]

CC1(C)OC(=O)Nc2ccc(Br)cc21
inactive: Potency [1] | Potency [2] | outcome [3] | Potency [4] | Potency [5] | outcome [6] | outcome [7] | Potency [9] | outcome [8]

O=C(O)C1CCC1
inactive: Potency [1] | Potency [2] | outcome [3] | Potency [4] | Potency [5] | outcome [6] | outcome [7] | outcome [8]

CC(C)(C)CC(C)(C)N
inactive: Potency [2] | outcome [3] | Potency [4] | Potency [5] | outcome [6] | outcome [7] | outcome [8]
active: Potency [1] 2.12 µM

OCCN1C[C@H](O)[C@@H](O)[C@H](O)[C@H]1CO
inactive: Potency [1] | Potency [2] | outcome [3] | Potency [4] | Potency [5] | outcome [6] | outcome [7] | outcome [8]

Nc1nc2c(ncn2CCC(CO)CO)c(=O)[nH]1
inactive: Potency [1] | Potency [2] | outcome [3] | Potency [4] | Potency [5] | outcome [6] | outcome [7] | outcome [8] | Potency [10] | Potency [11]

FC(F)(F)C(F)(F)C(F)(F)C(F)(F)C(F)(F)C(F)(F)C(F)(F)C(F)(F)C(F)(F)C(F)(F)F
inactive: activation [1] 2.2% [at 6.98 µM] | activity change, negative = cytotoxicity [2] 1.03% [at 6.97 µM] | activity change, negative = cytotoxicity [3] 5.5% [at 8.39 µM] | viability change, negative = cytotoxic [4] 3.38% [at 8.39 µM] | activity change, negative = inhibition [5] -2.43% [at 10.5 µM] | viability change, negative = cytotoxic [6] 1.23% [at 8.39 µM] | activity change, negative = cytotoxicity [7] 0.303% [at 8.39 µM] | viability change, negative = cytotoxic [8] -2.77% [at 8.39 µM]

Nc1cc(C(Cl)=C(Cl)Cl)c(S(N)(=O)=O)cc1S(N)(=O)=O
inactive: Potency [1] | Potency [2] | outcome [3] | Potency [4] | Potency [5] | outcome [6] | outcome [7] | outcome [8]

CN(C)N=Nc1ccccc1
inactive: Potency [1] | Potency [2] | outcome [3] | Potency [4] | Potency [5] | outcome [6] | outcome [7] | outcome [8] | Potency [10] | Potency [11]

C=CCn1c(=O)n([C@@H]2O[C@H](CO)[C@@H](O)[C@H]2O)c2nc(N)[nH]c(=O)c21
inactive: Potency [1] | Potency [2] | outcome [3] | Potency [4] | Potency [5] | outcome [6] | outcome [7] | outcome [8]

C[N+](C)(C)CC[N+]1(C)Cc2c(Cl)c(Cl)c(Cl)c(Cl)c2C1
inactive: Potency [1] | Potency [2] | outcome [3] | Potency [4] | Potency [5] | outcome [6] | outcome [7] | outcome [8]

C=CCOc1nc(OCC=C)nc(OCC=C)n1
inactive: Potency [1] | Potency [2] | outcome [3] | Potency [4] | Potency [5] | outcome [6] | outcome [7] | outcome [8]

O=C(O)c1ccc[n+]([O-])c1
inactive: Potency [1] | Potency [2] | outcome [3] | Potency [4] | Potency [5] | outcome [6] | outcome [7] | outcome [8]

COC(=O)CCCCCCCCC(=O)OC
inactive: Potency [1] | Potency [2] | outcome [3] | Potency [4] | Potency [5] | outcome [6] | outcome [7] | outcome [8] | Potency [10] | Potency [11]

CC(C)(C)OC(=O)N1C[C@@H](F)C[C@H]1C(=O)O
inactive: Potency [1] | Potency [2] | outcome [3] | Potency [4] | Potency [5] | outcome [6] | outcome [7] | Potency [9] | outcome [8]

COc1cc(C(=O)N2CCOCC2)cc(OC)c1OC
inactive: Potency [1] | Potency [2] | outcome [3] | Potency [4] | Potency [5] | outcome [6] | outcome [7] | outcome [8]

C1COCCO1
inactive: Potency [1] | Potency [2] | outcome [3] | Potency [4] | Potency [5] | outcome [6] | outcome [7] | outcome [8] | Potency [10] | Potency [11]
